# Bioassay records as filed in PubChem BioAssay.
# Pf growth 96h: P. falciparum growth inhibition at 96 hours. AID 504834. actives 6.9% (n = 320,000). Potency, µM (doses to about 28.7 µM), for the others: at the highest dose activity change, negative = inhibition, usual class: inhibitors. P. falciparum luciferase reporter growth, 96 h; also: potency is read from the fitted curve at half-maximal effect; % is scaled to controls: 0 for no effect and ±100 for the full control effect
#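 Readout is luminescence from an integrated firefly luciferase in P. falciparum. Red cells, 2% hematocrit and 0.05% parasitemia final, were cultured with compound through two parasite generations (96 hours) at 37 C, 5% CO2.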
# Shiga inhibitor: blocks Shiga toxin action in Vero cells | Vero cells, Shiga toxin protein synthesis inhibition reporter | inhibition, % at 38.7 µM | actives 9.2% (n = 290,000) | AID 2315; in the data active = inhibition mostly above about 28%, no sharp cut-off; inactive = mostly below about 43%; also: 0% is about no effect
# FBPA Giardia inh: blocks Giardia fructose-bisphosphate aldolase activity | purified Giardia FBPA | Potency, µM (series often up to 59.6 µM), for the others: top-dose activity, negative = inhibition, usual class: inhibitors | actives 0.71% (n = 290,000) | AID 2451; also: potency is read from the fitted curve at half-maximal effect; % is scaled to controls: 0 for no effect and ±100 for the full control effect; nearly all actives have a fitted effect of over 55% in size
# Target sequence (A8B2U2 whole entry, looked up): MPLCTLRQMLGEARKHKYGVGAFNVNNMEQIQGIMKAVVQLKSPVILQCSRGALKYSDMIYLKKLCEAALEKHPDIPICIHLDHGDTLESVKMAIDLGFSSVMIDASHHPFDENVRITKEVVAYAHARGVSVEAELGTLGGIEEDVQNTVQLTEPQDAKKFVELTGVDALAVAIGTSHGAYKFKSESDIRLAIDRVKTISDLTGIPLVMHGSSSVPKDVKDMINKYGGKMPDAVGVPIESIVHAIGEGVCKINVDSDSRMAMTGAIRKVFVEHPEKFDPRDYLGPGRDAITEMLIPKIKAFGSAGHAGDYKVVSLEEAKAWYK
#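 40 nM FBPA preincubated 10 min at RT with compound (up to 57.5 uM final), then substrate plus GAPDH/TPI/NAD/arsenate coupling and diaphorase/resazurin added. Fluorescence read after 20 min at RT, 525/598 nm.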
# NS1 function inh: influenza NS1 inhibition; Potency, µM (titrated, usually from 46.1 µM), for the others: at the highest dose activity, positive = more growth; actives 0.4% (n = 270,000); AID 2326; calls by dose curve; also: potency is read from the fitted curve at half-maximal effect; actives are rising curves; nearly all actives have a fitted effect of over 50% in size
#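 A cell-based growth assay was used: compounds that relieve NS1-induced slow growth of budding yeast raise OD600. Assay medium was yeast nitrogen base with ammonium sulphate and -URA supplement, pH 6.0, with 2% galactose.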
# Cycloheximide cs: counter-screen for Shiga toxin inhibitors: cycloheximide protein synthesis inhibition; cell reporter, cycloheximide protein synthesis inhibition counterscreen; max response, %; actives 12% (n = 300,000); in the data active = max response mostly above about 13%, no sharp cut-off; inactive = mostly below about 14%; also: read at 38.3 µM for the half of the compounds with a filed dose; 0% is about no effect
# Pf growth 48h: inhibits P. falciparum growth in the first generation, 48 h | P. falciparum luciferase growth in erythrocytes, 48 h | Potency, µM (top dose mostly 28.7 µM), inactives show top-dose activity change, negative = inhibition, actives largely listed as inhibitors | actives 5.9% (n = 310,000) | AID 504832; also: potency is read from the fitted curve at half-maximal effect; % is scaled to controls: 0 for no effect and ±100 for the full control effect
#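 Compounds are pin-transferred into medium, infected erythrocytes (2% hematocrit, 0.1% parasitemia final) are added, and plates sit one parasite generation at 37 C in 5% CO2. Detection reagent is then added and luminescence measured.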
# * hit, by the source's call; u = inconclusive; x = no result given; [ ] = dose if it differs, or a comment. Sampled rows, rich in hits. Any-hit rate of the full collection: about 21%. Unless noted, calls follow the shape of the dose curve; as a rule, active = well fitted curve in the direction sought with a large enough effect; inconclusive = small, poorly fitted or top-dose-only effect, or another doubt; inactive = no such curve, though single readings can be large; an effect the other way counts as inactive or inconclusive.
SMILES,Pf growth 96h,Shiga inhibitor,FBPA Giardia inh,NS1 function inh,Cycloheximide cs,Pf growth 48h
CC(=O)c1ccc(NC(=S)N2c3ccccc3CC2C)cc1 (stereo unspecified),u,18,-14%,x,23*,13%
Cc1ccc(NC(=O)NC2CCCCC2)cc1Cl,x,59*,0%,-8%,34*,8%
COc1ccc(NC(=O)Nc2ccccc2F)cc1,324%,47,-1%,-51%,32*,x
Cc1c(Cl)cccc1NC(=S)NNS(=O)(=O)c1ccc([N+](=O)[O-])cc1,9%,-11,x,u,4,-14%
CC(=O)c1ccc(N2CCN(C(=O)C3CCC3)CC2)cc1,9%,-6,-4%,0%,14*,-14%
C/C(=N\Nc1nc2ccccc2nc1C)c1ccccc1O,1.2µM*,16,-2%,-6%,12,u
O=C(c1ccccc1)c1ccc(Cn2cc(-c3ccccc3)nn2)cc1,56%,57*,-11%,-13%,24*,37%
O=C(CSc1cn(CCNC(=O)c2ccc3ccccc3c2)c2ccccc12)NCc1ccco1,u,22,3%,18%,15*,u
COc1ccc(-c2noc(CCC(=O)NCc3ccco3)n2)cc1,26%,5,1%,-5%,17*,24%
CCC(=O)c1ccc(OCCSc2ncccn2)cc1,u,88*,18%,-7%,53*,156%
Cc1oc(/N=C/c2ccc(O)cc2O)c(C#N)c1C,3%,117*,-11%,x,37*,-2%
Cc1ccc(-c2nc(=O)[nH]c3ccc(Br)cc23)cc1,27%,-15,-10%,22%,1,-3%
C/C(=N\OC(=O)NC1CCCCC1)c1sc(-c2ccccc2)nc1C,u,90,4%,-7%,25,7%
COc1ccc(CNc2ncncc2-c2ccoc2)c(OC)c1,x,x,-3%,x,x,x
Oc1ccccc1/C=N/Nc1cccc2cccnc12,37%,101*,x,-6%,30*,166%
CSCCC(NS(=O)(=O)c1ccc2c(c1)oc(=O)n2C)C(=O)NC1CCN(Cc2ccccc2)CC1 (stereo unspecified),1.9µM*,-15,0%,x,18,8%
O=C(O)c1ccc(N/N=C/c2cccc3cccnc23)cc1,150%,83*,6%,-7%,49*,212%
Cc1c(C(=O)NCc2ccc3c(c2)OCO3)oc2ccc(Br)cc12,x,-20,9%,-11%,0,-13%
COc1cc(NC(=O)C(=O)Nc2ccc3nc4n(c(=O)c3c2)CCCCC4)cc(OC)c1OC,0%,-10,1%,6%,2,7%
CC1CCCCN1S(=O)(=O)c1ccc2[nH]c(=O)cc(C(=O)NCCCN3CCCCCC3)c2c1 (stereo unspecified),44%,-5,-2%,u,-5,u
CCCCC(C(=O)NC1CCCC1)N(C(=O)c1snc(C(N)=O)c1N)c1ccc(C)cc1 (stereo unspecified),49%,-4,4%,10%,-2,u
Cc1cc(NC(=O)COC(=O)COc2ccc3c4c(c(=O)oc3c2)CCC4)no1,-7%,-6,-3%,-12%,-3,2%
COCO[C@H]([C@@H](C)C=C(Br)Br)[C@@H](C)COCc1ccc(OC)cc1,x,8,1%,x,13,x
Cc1ccc(-c2nnc(NC(=O)c3ccco3)s2)cc1,u,96*,11%,-38%,28*,66%
Cc1cccc(C)c1Nc1nnc(SC/C(O)=C(\C#N)c2nc3ccccc3[nH]2)s1,u,9,0%,u,-2,u
SMILES,Pf growth 96h,Shiga inhibitor,FBPA Giardia inh,NS1 function inh,Cycloheximide cs,Pf growth 48h
COc1cc2c(cc1OC)C(C)N(C(=O)C(NC(=O)c1ccccc1)C(C)C)CC2 (stereo unspecified),u,-6,6%,0%,-2,u
O=C(Nc1ccc(N2CCN(C(=O)c3ccco3)CC2)cc1)c1ccc2c(c1)OCO2,u,-4,0%,10%,-1,13µM*
C[C@H]1C(=O)N(S(=O)(=O)c2ccccc2[N+](=O)[O-])[C@H]1c1ccc(-c2ccccc2)cc1,x,10,12%,x,6,x
CCCCOc1ccc(/C=C/C(=O)NCCc2nc3ccccc3[nH]2)cc1,12µM*,-7,1%,4%,-1,u
COc1ccc(OCc2cc(C(=O)NCCN3CCCC(O)C3)no2)c(Cl)c1 (stereo unspecified),u,4,x,11%,2,10%
NCCc1nc(-c2nc(C(=O)O)cs2)cs1,x,x,x,0%,x,x
